PubChem BioAssay (Tox21)
“And” between values parts separate entries of the source, which are not always exact repeats. Identical values can stand only once. Results filed as inconclusive are left out. A call without a number means that no potency is given here. Some compounds were tested as several samples or in several runs, with calls that do not always agree. The source made the active and inactive calls. Calls come from the whole dose curve; as a rule, active = well fitted curve in the direction sought with a large enough effect in the repeat runs; inconclusive = weak or mixed curves; inactive = no such curve, though single readings can be large; an effect the other way counts as inactive or inconclusive.

biological target: Androgen receptor (Homo sapiens) (UniProt P10275); assay: qHTS assay to identify small molecule antagonists of the androgen receptor (AR) signaling pathway using the MDA cell line in the presence of 0.5 nM R1881 (AID 1259243); details: MDA-kb2 MMTV-luciferase, R1881 0.5 nM, 16 h; series mostly up to 92.4 µM; note: potency is the fitted concentration of half-maximal effect; nearly all actives have a fitted effect of over 50% in size
Outline: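 MDA-kb2, MMTV-luc (AR/GR elements); 3,000 cells/well; cpd + 0.5 nM R1881 final; 16 hr 37C, 0% CO2; ONE-Glo 30 min RT; luminescence.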

Sequence of Androgen receptor (Homo sapiens) (P10275 whole entry, looked up): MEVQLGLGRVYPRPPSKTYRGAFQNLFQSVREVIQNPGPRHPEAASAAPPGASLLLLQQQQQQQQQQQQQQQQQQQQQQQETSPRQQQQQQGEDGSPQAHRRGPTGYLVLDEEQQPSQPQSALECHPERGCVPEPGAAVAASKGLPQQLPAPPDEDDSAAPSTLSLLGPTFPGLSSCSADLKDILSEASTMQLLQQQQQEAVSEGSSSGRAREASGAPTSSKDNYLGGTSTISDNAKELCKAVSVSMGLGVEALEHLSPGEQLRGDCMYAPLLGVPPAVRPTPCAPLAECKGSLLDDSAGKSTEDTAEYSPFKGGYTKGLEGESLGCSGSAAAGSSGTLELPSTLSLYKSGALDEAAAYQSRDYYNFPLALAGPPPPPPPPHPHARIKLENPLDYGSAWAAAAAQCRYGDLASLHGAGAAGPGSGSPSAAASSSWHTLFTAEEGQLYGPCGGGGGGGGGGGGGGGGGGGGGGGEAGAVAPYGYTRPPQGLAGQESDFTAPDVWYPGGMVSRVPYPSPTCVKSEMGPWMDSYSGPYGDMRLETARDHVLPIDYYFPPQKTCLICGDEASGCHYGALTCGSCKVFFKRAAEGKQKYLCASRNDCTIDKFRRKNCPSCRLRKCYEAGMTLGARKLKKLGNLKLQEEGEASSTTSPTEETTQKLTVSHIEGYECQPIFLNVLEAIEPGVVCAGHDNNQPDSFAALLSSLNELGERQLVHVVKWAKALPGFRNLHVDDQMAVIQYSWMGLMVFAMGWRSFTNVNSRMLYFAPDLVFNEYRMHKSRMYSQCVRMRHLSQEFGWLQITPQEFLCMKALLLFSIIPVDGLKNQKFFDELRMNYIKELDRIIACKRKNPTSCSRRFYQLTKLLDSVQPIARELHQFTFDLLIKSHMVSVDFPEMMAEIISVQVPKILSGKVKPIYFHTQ

Question: Which Potency does the source give for c1cc2ccc3cccc4ccc(c1)c2c34 here?
Answer: 16.1 µM (active)

Question: With Cc1ccc(-c2c(Cl)nc(C#N)n2S(=O)(=O)N(C)C)cc1 as the molecule, how does the Potency read?
Answer: 38.5 µM (active)

Question: For C/C(=C\c1ccccc1)[N+](=O)[O-], which Potency is on record?
Answer: 12.2 µM (active)

Question: For CO/N=C(/C(=O)OC)c1ccccc1COc1ccccc1C, which Potency is on record?
Answer: 17.2 µM (active)

biological target: Estrogen receptor (Homo sapiens) (UniProt P03372); assay: qHTS assay to identify small molecule antagonists of the estrogen receptor alpha (ER-alpha) signaling pathway using the BG1 cell line in the presence of 0.1 nM 17-beta-estradiol (AID 1259244); details: VM7Luc4E2 (BG1) ERE-luciferase, antagonist mode, 0.1 nM E2, 22 h; series mostly up to 92.4 µM; note: nearly all actives have a fitted effect of over 50% in size; note: potency is the fitted concentration of half-maximal effect
Outline: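 Luminescence after ONE-Glo (30 min, room temperature) measured ERE-luciferase activity in VM7Luc4E2 cells treated 22 h with compound and 0.1 nM final 17beta-estradiol as stimulator.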

Sequence of Estrogen receptor (Homo sapiens) (P03372 whole entry, looked up): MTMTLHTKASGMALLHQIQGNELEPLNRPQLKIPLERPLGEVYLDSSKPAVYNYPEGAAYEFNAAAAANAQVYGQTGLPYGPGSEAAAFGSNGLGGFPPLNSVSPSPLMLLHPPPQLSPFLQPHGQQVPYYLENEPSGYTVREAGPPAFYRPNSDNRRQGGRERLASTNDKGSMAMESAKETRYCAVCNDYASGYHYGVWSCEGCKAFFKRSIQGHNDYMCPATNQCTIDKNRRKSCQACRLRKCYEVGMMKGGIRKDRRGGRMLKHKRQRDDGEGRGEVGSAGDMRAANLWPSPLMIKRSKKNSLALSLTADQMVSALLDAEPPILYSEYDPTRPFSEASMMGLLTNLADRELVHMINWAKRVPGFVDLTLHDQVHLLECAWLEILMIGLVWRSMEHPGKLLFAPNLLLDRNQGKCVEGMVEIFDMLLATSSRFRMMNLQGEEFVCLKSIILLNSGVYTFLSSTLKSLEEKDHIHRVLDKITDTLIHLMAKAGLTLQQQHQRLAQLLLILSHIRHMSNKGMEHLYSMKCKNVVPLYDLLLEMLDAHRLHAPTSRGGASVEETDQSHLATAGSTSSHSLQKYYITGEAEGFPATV

Question: Which Potency does the source give for c1cc2ccc3cccc4ccc(c1)c2c34 here?
Answer: inactive

Question: For Cc1ccc(-c2c(Cl)nc(C#N)n2S(=O)(=O)N(C)C)cc1, which Potency is on record?
Answer: 43.2 µM (active)

Question: With Clc1cc(C(Cl)(Cl)Cl)cnc1Cl as the molecule, how does the Potency read?
Answer: inactive

Question: For C/C(=C\c1ccccc1)[N+](=O)[O-], which Potency is on record?
Answer: inactive

Question: For CN1C[C@H](CNC(=O)OCc2ccccc2)C[C@@H]2c3cccc4c3c(cn4C)C[C@H]21, which Potency is on record?
Answer: inactive

Question: With CO/N=C(/C(=O)OC)c1ccccc1COc1ccccc1C as the molecule, how does the Potency read?
Answer: inactive

system: not listed separately; assay: qHTS assay to identify small molecule HDAC inhibitors (AID 1259364); details: HCT-116 HDAC-Glo I/II luminescence, 2 h; series mostly up to 92.4 µM; note: potency is the fitted concentration of half-maximal effect;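 note: wild-type HCT-116 cells with endogenous class I/II HDAC activity; nearly all actives have a fitted effect of over 45% in size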
Outline: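 HCT-116 (wild type), 1,500 cells/well, overnight; compound 2 hr 37C 5% CO2; HDAC-Glo I/II reagent 30 min RT; luminescence readout.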

Question: Which Potency does the source give for c1cc2ccc3cccc4ccc(c1)c2c34 here?
Answer: inactive

Question: Which Potency does the source give for BrCC(Br)C1CCC(Br)C(Br)C1 (centres undefined) here?
Answer: inactive

Question: For Oc1ccc(Cl)c(Cl)c1Cl, which Potency is on record?
Answer: inactive

Question: Which Potency does the source give for CCOC(=O)[C@]1(c2ccccc2)Oc2ccccc2[C@@H]1N here?
Answer: inactive

Question: With O=C(N[C@H](c1ccccc1)[C@@H]1CN2CCC1CC2)c1c(Cl)ccc(C(F)(F)F)c1Cl as the molecule, how does the Potency read?
Answer: inactive

Question: Which Potency does the source give for CCCCN=C=O here?
Answer: inactive

Question: For [CH3][Sn]([CH3])([Cl])[Cl], which Potency is on record?
Answer: inactive

Question: With CCOP(=O)(OCC)Oc1ccc([N+](=O)[O-])cc1 as the molecule, how does the Potency read?
Answer: inactive

Question: With CC(C)O.CC(C)O.OCCN(CCO)CCO.OCCN(CCO)CCO.[Ti] as the molecule, how does the Potency read?
Answer: inactive

Question: For COc1nn(C(=O)NS(=O)(=O)c2ccccc2OC(F)(F)F)c(=O)n1C, which Potency is on record?
Answer: inactive

Question: Which Potency does the source give for CCOS(C)(=O)=O here?
Answer: inactive

Question: Which Potency does the source give for Nc1nc(N)nc(N)n1 here?
Answer: inactive

Question: Which Potency does the source give for CCCCN(N=O)C(=N)N[N+](=O)[O-] here?
Answer: inactive

Question: With Clc1cc(C(Cl)(Cl)Cl)cnc1Cl as the molecule, how does the Potency read?
Answer: inactive

Question: With CCCC(Cn1cncn1)c1ccc(Cl)cc1Cl (centres undefined) as the molecule, how does the Potency read?
Answer: inactive

Question: With O=Cc1ccc(Cl)cc1Cl as the molecule, how does the Potency read?
Answer: inactive

Question: For CCCCc1c(C)nc(NCC)nc1OS(=O)(=O)N(C)C, which Potency is on record?
Answer: inactive

Question: With CCCCOC(=O)c1ccccc1C(=O)OCc1ccccc1 as the molecule, how does the Potency read?
Answer: inactive and 17.2 µM (active)

Question: With CC1C(=O)C[C@]2(C(C)C)C[C@H]12 (some centres undefined) as the molecule, how does the Potency read?
Answer: inactive

Question: For O=S(=O)(O)C(F)(F)C(F)(F)C(F)(F)C(F)(F)F, which Potency is on record?
Answer: inactive

Question: Which Potency does the source give for CCOC(=O)CBr here?
Answer: inactive

Question: For CCn1cc[n+](C)c1, which Potency is on record?
Answer: inactive

Question: With [O-][Cl+]O as the molecule, how does the Potency read?
Answer: inactive

Question: With O=C(O)c1ccccc1C(=O)Nc1cccc2ccccc12 as the molecule, how does the Potency read?
Answer: inactive

Question: With C/C(=C\c1ccccc1)[N+](=O)[O-] as the molecule, how does the Potency read?
Answer: inactive

Question: With O=C(O)C1(c2ccc3c(c2)OC[C@H](Cc2ccc(-c4ccccc4)cc2)[C@H]3O)CCCC1 as the molecule, how does the Potency read?
Answer: inactive

Question: For CCCCCCCCOC(=O)c1ccc(C(=O)OCCCCCCCC)c(C(=O)OCCCCCCCC)c1, which Potency is on record?
Answer: inactive

Question: Which Potency does the source give for CN1C[C@H](CNC(=O)OCc2ccccc2)C[C@@H]2c3cccc4c3c(cn4C)C[C@H]21 here?
Answer: inactive

Question: For C=COC(C)=O, which Potency is on record?
Answer: inactive

Question: Which Potency does the source give for Clc1cccc2ccccc12 here?
Answer: inactive

Question: For O=S(=O)(Cl)c1ccccc1, which Potency is on record?
Answer: inactive

Question: Which Potency does the source give for CC(C)(CCl)C(=O)Cl here?
Answer: inactive

Question: For CO/N=C(/C(=O)OC)c1ccccc1COc1ccccc1C, which Potency is on record?
Answer: inactive

Question: For O=Cc1ccc2c(c1)OCO2, which Potency is on record?
Answer: inactive

system: not listed separately; assay: qHTS assay to identify small molecule HDAC inhibitors - cell viability counter screen (AID 1259365); details: HCT-116 viability, CellTiter-Glo ATP luminescence, 2 h; series mostly up to 92.4 µM; note: nearly all actives have a fitted effect of over 50% in size
Outline: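 Wild-type HCT-116 cells were seeded at 1,500 per well, incubated overnight at 37 C, then exposed to compounds in DMSO for 2hr. Viability was read by CellTiter-Glo luminescence after 30min at room temperature.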

Question: With c1cc2ccc3cccc4ccc(c1)c2c34 as the molecule, how does the Potency read?
Answer: inactive

Question: Which Potency does the source give for BrCC(Br)C1CCC(Br)C(Br)C1 (centres undefined) here?
Answer: inactive

Question: Which Potency does the source give for Oc1ccc(Cl)c(Cl)c1Cl here?
Answer: inactive

Question: With CCOC(=O)[C@]1(c2ccccc2)Oc2ccccc2[C@@H]1N as the molecule, how does the Potency read?
Answer: inactive

Question: Which Potency does the source give for O=C(N[C@H](c1ccccc1)[C@@H]1CN2CCC1CC2)c1c(Cl)ccc(C(F)(F)F)c1Cl here?
Answer: inactive

Question: With CCCCN=C=O as the molecule, how does the Potency read?
Answer: inactive

Question: For [CH3][Sn]([CH3])([Cl])[Cl], which Potency is on record?
Answer: inactive

Question: For CCOP(=O)(OCC)Oc1ccc([N+](=O)[O-])cc1, which Potency is on record?
Answer: inactive

Question: With CC(C)O.CC(C)O.OCCN(CCO)CCO.OCCN(CCO)CCO.[Ti] as the molecule, how does the Potency read?
Answer: inactive

Question: For COc1nn(C(=O)NS(=O)(=O)c2ccccc2OC(F)(F)F)c(=O)n1C, which Potency is on record?
Answer: inactive

Question: With CCOS(C)(=O)=O as the molecule, how does the Potency read?
Answer: inactive

Question: Which Potency does the source give for Nc1nc(N)nc(N)n1 here?
Answer: inactive

Question: With CCCCN(N=O)C(=N)N[N+](=O)[O-] as the molecule, how does the Potency read?
Answer: inactive

Question: Which Potency does the source give for Cc1ccc(-c2c(Cl)nc(C#N)n2S(=O)(=O)N(C)C)cc1 here?
Answer: inactive

Question: For Clc1cc(C(Cl)(Cl)Cl)cnc1Cl, which Potency is on record?
Answer: inactive

Question: For CCCC(Cn1cncn1)c1ccc(Cl)cc1Cl (centres undefined), which Potency is on record?
Answer: inactive

Question: For O=Cc1ccc(Cl)cc1Cl, which Potency is on record?
Answer: inactive

Question: For CCCCc1c(C)nc(NCC)nc1OS(=O)(=O)N(C)C, which Potency is on record?
Answer: inactive

Question: Which Potency does the source give for CCCCOC(=O)c1ccccc1C(=O)OCc1ccccc1 here?
Answer: inactive

Question: Which Potency does the source give for CC1C(=O)C[C@]2(C(C)C)C[C@H]12 (some centres undefined) here?
Answer: inactive

Question: For O=S(=O)(O)C(F)(F)C(F)(F)C(F)(F)C(F)(F)F, which Potency is on record?
Answer: inactive

Question: With CCOC(=O)CBr as the molecule, how does the Potency read?
Answer: inactive

Question: For CCn1cc[n+](C)c1, which Potency is on record?
Answer: inactive

Question: For [O-][Cl+]O, which Potency is on record?
Answer: inactive

Question: For O=C(O)c1ccccc1C(=O)Nc1cccc2ccccc12, which Potency is on record?
Answer: inactive

Question: With C/C(=C\c1ccccc1)[N+](=O)[O-] as the molecule, how does the Potency read?
Answer: inactive

Question: Which Potency does the source give for O=C(O)C1(c2ccc3c(c2)OC[C@H](Cc2ccc(-c4ccccc4)cc2)[C@H]3O)CCCC1 here?
Answer: inactive

Question: Which Potency does the source give for CCCCCCCCOC(=O)c1ccc(C(=O)OCCCCCCCC)c(C(=O)OCCCCCCCC)c1 here?
Answer: inactive

Question: Which Potency does the source give for CN1C[C@H](CNC(=O)OCc2ccccc2)C[C@@H]2c3cccc4c3c(cn4C)C[C@H]21 here?
Answer: inactive

Question: Which Potency does the source give for C=COC(C)=O here?
Answer: inactive

Question: With Clc1cccc2ccccc12 as the molecule, how does the Potency read?
Answer: inactive

Question: Which Potency does the source give for O=S(=O)(Cl)c1ccccc1 here?
Answer: inactive

Question: Which Potency does the source give for CC(C)(CCl)C(=O)Cl here?
Answer: inactive

Question: For CO/N=C(/C(=O)OC)c1ccccc1COc1ccccc1C, which Potency is on record?
Answer: inactive

Question: Which Potency does the source give for O=Cc1ccc2c(c1)OCO2 here?
Answer: inactive
